We go through ten molecules from PubChem BioAssay (Tox21).

Test [1] has as its target Thyrotropin-releasing hormone receptor (Homo sapiens) (UniProt P34981). As to the kind of experiment: qHTS assay to identify small molecule agonists of the thyrotropin-releasing hormone receptor (TRHR) signaling pathway (AID 1346891; calls by dose curve;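 also: HEK293 cells expressing TRHR with calcium dye readout; series mostly up to about 58 µM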). A digest of the protocol:
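Compounds were tested as agonists at 15 concentrations, in triplicate, on TRHR-Hek293 cells; calcium-sensitive dye fluorescence was recorded for 3 min following addition.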
A general note: qHTS replaces the single test concentration by a dilution series.

Test [2] in a line: Caspase-3/7 induction in HepG2 cells by small molecules, qHTS assay (AID 1346978). Also: nearly all actives have a fitted effect of over 15% in size. A digest of the protocol:
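Wild-type HepG2 cells (2,000/well) were settled 5 h at 37 C, 5% CO2, then exposed to compounds in DMSO for 17 h. Caspase-3/7 activity was read by luminescence 30 min after adding Caspase-Glo 3/7 reagent at room temperature.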

Test [3] in a line: Caspase-3/7 induction in CHO-K1 cells by small molecules, qHTS cell viability counter screen (AID 1346979). Also: nearly all actives have a fitted effect of over 35% in size. Also: potency is read from the fitted curve at half-maximal effect. Put shortly:
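Viability readout by fluorescence (CellTiter-Fluor) on wild-type CHO-K1 cells exposed for 16hr at 37C and 5% CO2 to compounds delivered in DMSO; reagent incubated 1hr before reading.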

Test [4] can be described thus: Caspase-3/7 induction in CHO-K1 cells by small molecules, qHTS assay (AID 1346980). Also: nearly all actives have a fitted effect of over 15% in size. Put shortly:
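Wild-type cells were seeded at 1,500 per well and settled 5 hr at 37 C, 5% CO2, then exposed to DMSO-dissolved compounds for 17 hr. Caspase-Glo 3/7 reagent was added, and luminescence was read after 30min at room temperature.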

Test [5] in a line: Caspase-3/7 induction in HepG2 cells by small molecules, qHTS cell viability counter screen (AID 1346981). Also: nearly all actives have a fitted effect of over 30% in size. Also: potency is read from the fitted curve at half-maximal effect. A digest of the protocol: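 Viability determined by CellTiter-Fluor fluorescence in HepG2 wells also used for the luminescent Caspase-Glo 3/7 read. Compounds were present for 16 hr at 37 C, 5% CO2 before reagent addition.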
In test [6] the target is Nuclear receptor subfamily 1 group I member 2 (Homo sapiens) (UniProt O75469). Description: Human pregnane X receptor (PXR) small molecule agonists, qHTS assay (AID 1346982). Also: nearly all actives have a fitted effect of over 35% in size. Also: potency is read from the fitted curve at half-maximal effect. A digest of the protocol: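 Compound-induced hPXR transactivation of a CYP3A4 luciferase reporter was scored in HepG2 PXR-Luc cells over 24 hr at 37 C, 5% CO2, by luminescence.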
Chain of Nuclear receptor subfamily 1 group I member 2 (Homo sapiens) (O75469 whole entry, looked up): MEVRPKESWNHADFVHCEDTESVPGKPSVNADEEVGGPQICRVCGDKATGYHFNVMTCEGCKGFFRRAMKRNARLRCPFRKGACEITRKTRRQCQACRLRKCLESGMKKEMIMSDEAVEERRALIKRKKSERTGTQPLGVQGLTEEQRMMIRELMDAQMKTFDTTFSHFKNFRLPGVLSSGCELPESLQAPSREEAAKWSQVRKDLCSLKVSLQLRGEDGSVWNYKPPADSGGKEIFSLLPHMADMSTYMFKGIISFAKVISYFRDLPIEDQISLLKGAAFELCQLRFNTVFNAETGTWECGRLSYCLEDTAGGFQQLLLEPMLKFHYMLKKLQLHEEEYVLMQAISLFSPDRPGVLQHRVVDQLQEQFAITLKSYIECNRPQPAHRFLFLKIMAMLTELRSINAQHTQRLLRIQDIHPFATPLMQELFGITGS
The target in test [7] is Nuclear receptor subfamily 1 group I member 2 (Rattus norvegicus) (UniProt Q9R1A7). As to the kind of experiment: Rat pregnane X receptor (rPXR) activation by small molecules, qHTS assay (AID 1346983). Also: nearly all actives have a fitted effect of over 20% in size. Also: potency is read from the fitted curve at half-maximal effect. Conditions: rPXR luciferase reporter cells, One-Glo luminescence, 24 h; max activation: active compounds read high. Put shortly: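 Cell-based rPXR luciferase reporter assay, 2,000 cells per well, rested 5hr at 37 C before compound addition in DMSO, then 24 hr at 37 C. One-Glo reagent was added and luminescence read after 30 min at room temperature.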
Chain of Nuclear receptor subfamily 1 group I member 2 (Rattus norvegicus) (Q9R1A7 whole entry, looked up): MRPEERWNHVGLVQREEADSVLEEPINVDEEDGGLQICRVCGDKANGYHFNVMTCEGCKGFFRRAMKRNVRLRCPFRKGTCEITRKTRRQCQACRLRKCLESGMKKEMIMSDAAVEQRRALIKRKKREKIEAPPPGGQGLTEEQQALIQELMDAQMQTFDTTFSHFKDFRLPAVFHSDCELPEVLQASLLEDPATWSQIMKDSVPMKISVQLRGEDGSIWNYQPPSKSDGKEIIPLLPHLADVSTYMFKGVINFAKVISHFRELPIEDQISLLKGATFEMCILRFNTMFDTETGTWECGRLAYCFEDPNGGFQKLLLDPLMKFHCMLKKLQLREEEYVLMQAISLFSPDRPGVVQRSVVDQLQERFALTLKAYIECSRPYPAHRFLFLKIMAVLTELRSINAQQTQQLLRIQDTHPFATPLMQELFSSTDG

In test [8] the target is Nuclear receptor subfamily 1 group I member 2 (Homo sapiens) (UniProt O75469). Description: CYP3A4 induction through human pregnane X receptor (PXR) by small molecules, qHTS assay (AID 1346984). Also: nearly all actives have a fitted effect of over 40% in size. Also: potency is read from the fitted curve at half-maximal effect. A digest of the protocol: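 Readings come from a luciferase reporter: DPX-2 cells, which are HepG2 cotransfected with PXR and a CYP3A4-promoter construct, were exposed to test compounds for 24 h at 37C before One-Glo detection.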

The target is the same in test [9]. Description: Human pregnane X receptor (PXR) activation by small molecules, qHTS assay (AID 1346985). Also: nearly all actives have a fitted effect of over 40% in size. Also: potency is read from the fitted curve at half-maximal effect. A digest of the protocol: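 DPX-2 cells (HepG2 co-transfected with a PXR response element and a CYP3A4-promoter luciferase construct) were seeded at 2,000 per well, rested 5 hr at 37C, then exposed to DMSO-dissolved compounds for 24 hr. Activation was read as luciferase luminescence.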

The target of test [10] is Cytochrome P450 2D6 (Homo sapiens) (UniProt P10635). As to the kind of experiment: Cytochrome P450 Family 2 Subfamily D Member 6 (CYP2D6) small molecule antagonists: luciferase reporter qHTS assay (AID 1671196). Also: nearly all actives have a fitted effect of over 50% in size. Also: potency is read from the fitted curve at half-maximal effect. A digest of the protocol: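 Each well received CYP2D6 with its proluciferin substrate and chemical, sat 10 min, then got NADPH regeneration solution for 1 h at room temperature. Luminescence in RLU served as the activity measure.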
Chain of Cytochrome P450 2D6 (Homo sapiens) (P10635 whole entry, looked up): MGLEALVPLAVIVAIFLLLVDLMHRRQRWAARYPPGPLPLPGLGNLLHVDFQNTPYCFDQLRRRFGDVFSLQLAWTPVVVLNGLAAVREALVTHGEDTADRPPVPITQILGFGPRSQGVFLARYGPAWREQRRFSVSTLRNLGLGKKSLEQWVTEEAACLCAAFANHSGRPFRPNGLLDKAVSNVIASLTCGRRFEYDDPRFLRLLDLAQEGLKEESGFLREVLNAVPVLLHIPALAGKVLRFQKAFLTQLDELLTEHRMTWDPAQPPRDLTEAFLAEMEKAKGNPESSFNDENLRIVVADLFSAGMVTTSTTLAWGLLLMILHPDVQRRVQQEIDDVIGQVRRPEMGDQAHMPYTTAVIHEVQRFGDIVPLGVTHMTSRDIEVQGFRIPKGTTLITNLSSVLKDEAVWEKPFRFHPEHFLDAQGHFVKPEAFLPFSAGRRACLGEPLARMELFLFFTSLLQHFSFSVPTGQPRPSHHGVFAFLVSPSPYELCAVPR
On the technique in general: In a reporter assay the amount or activity of a reporter protein is the signal.

Test [11] has as its target Cytochrome P450 2C9 (Homo sapiens) (UniProt P11712). Description: Cytochrome P450 Family 2 Subfamily C Member 9 (CYP2C9) small molecule antagonists: luciferase reporter qHTS assay (AID 1671198). Also: nearly all actives have a fitted effect of over 50% in size. Also: potency is read from the fitted curve at half-maximal effect. Put shortly: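 CYP2C9 activity was measured with a P450-Glo proluciferin substrate. Enzyme–substrate mix was held with compound for 10 min at room temperature, then NADPH regeneration solution was added for 1 h at 37C. Luciferin product was read as luminescence.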

The target in test [12] is Cytochrome P450 1A2 (Homo sapiens) (UniProt P05177). As to the kind of experiment: Cytochrome P450 Family 1 Subfamily A Member 2 (CYP1A2) small molecule antagonists: luciferase reporter qHTS assay (AID 1671199). Also: nearly all actives have a fitted effect of over 50% in size. Also: potency is read from the fitted curve at half-maximal effect. A digest of the protocol:
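Enzymatic CYP1A2 assay, human, luminescent: 10 min compound–enzyme–substrate preincubation, 1 h NADPH-dependent turnover, 20 min detection step, room temperature throughout. Reduced light indicates lower CYP1A2 activity.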

The target of test [13] is Voltage-gated inwardly rectifying potassium channel KCNH2 (Homo sapiens) (UniProt Q12809). Description: Human Ether-a-go-go-Related Gene (hERG) channel small molecule antagonists: fluorescence cell-based qHTS assay (AID 1671200). Also: nearly all actives have a fitted effect of over 50% in size. Also: potency is read from the fitted curve at half-maximal effect. A digest of the protocol: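 Thallium served as the potassium surrogate; its influx into dye-loaded U2OS cells carrying the channel was measured by fluorescence over 2 min.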
Chain of Voltage-gated inwardly rectifying potassium channel KCNH2 (Homo sapiens) (Q12809 whole entry, looked up): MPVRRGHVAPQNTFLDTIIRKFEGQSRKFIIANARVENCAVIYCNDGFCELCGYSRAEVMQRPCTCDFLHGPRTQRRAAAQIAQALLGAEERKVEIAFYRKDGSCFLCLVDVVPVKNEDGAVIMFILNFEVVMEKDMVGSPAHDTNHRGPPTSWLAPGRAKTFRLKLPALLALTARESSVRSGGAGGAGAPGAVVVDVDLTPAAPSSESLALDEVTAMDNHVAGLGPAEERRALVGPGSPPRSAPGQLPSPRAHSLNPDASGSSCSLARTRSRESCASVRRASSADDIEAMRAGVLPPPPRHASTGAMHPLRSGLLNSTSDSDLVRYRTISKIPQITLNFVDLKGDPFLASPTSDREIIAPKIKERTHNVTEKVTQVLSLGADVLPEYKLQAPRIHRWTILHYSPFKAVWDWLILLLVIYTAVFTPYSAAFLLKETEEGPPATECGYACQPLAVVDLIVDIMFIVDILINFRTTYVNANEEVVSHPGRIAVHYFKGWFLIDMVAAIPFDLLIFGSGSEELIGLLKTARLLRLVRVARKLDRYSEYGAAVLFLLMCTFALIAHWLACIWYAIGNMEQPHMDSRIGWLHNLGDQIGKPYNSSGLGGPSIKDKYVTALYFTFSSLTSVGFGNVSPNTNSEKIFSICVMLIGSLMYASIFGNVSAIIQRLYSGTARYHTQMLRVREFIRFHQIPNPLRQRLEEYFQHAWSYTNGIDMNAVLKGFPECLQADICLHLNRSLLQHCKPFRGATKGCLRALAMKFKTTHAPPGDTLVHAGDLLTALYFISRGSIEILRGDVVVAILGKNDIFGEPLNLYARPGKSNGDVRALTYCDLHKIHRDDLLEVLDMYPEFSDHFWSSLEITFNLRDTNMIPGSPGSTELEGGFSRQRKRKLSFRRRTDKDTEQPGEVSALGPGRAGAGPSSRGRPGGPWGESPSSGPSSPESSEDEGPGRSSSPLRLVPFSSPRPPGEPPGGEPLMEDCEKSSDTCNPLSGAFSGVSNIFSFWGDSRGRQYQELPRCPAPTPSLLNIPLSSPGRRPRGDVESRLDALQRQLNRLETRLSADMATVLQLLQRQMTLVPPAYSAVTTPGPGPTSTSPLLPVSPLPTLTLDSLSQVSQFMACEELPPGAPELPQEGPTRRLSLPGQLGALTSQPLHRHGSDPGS
(The hERG channel carries a current that helps repolarise heart muscle cells.)

Test [14] addresses Cytochrome P450 3A4 (Homo sapiens) (UniProt P08684). Description: Cytochrome P450 Family 3 Subfamily A Member 4 (CYP3A4) small molecule antagonists: luciferase reporter qHTS assay (AID 1671201). A digest of the protocol: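 Relative luminescence units after 20 min with luciferin detection reagent served as read-out. Beforehand, CYP3A4 turned over a proluciferin substrate for 1 h at room temperature with NADPH regeneration, following 10 min compound preincubation.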

A short description of test [15]: Human pregnane X receptor (PXR) small molecule agonists, qHTS cell viability counter screen (AID 1346977). Also: nearly all actives have a fitted effect of over 50% in size. Also: potency is read from the fitted curve at half-maximal effect. Put shortly:
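Viability counter screen: CellTiter-Fluor signal in PXR-Luc HepG2 cells, 24hr compound exposure, 37C, 5% CO2.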

In test [16] the target is Cytochrome P450 2C19 (Homo sapiens) (UniProt P33261). Description: Cytochrome P450 Family 2 Subfamily C Member 19 (CYP2C19) small molecule antagonists: luciferase reporter qHTS assay (AID 1671197). Also: nearly all actives have a fitted effect of over 65% in size. Also: potency is read from the fitted curve at half-maximal effect. Put shortly:
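P450-Glo CYP2C19 system: enzyme-substrate mix with compound 10 min at room temperature, then NADPH regeneration solution, 1 h at 37C. Proluciferin-to-luciferin conversion detected by luminescence after 20 min with detection reagent; ketoconazole as positive control.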

Values without a mark were called inactive. Records with an inconclusive call do not appear. Activity calls are given as the source filed them. Unless noted, calls follow the shape of the dose curve; as a rule, active = well fitted curve in the direction sought with a large enough effect in the repeat runs; inconclusive = weak or mixed curves; inactive = no such curve, though single readings can be large; an effect the other way counts as inactive or inconclusive.
% is scaled to controls: 0 for no effect and ±100 for the full control effect.

Chain of Cytochrome P450 1A2 (Homo sapiens) (P05177 whole entry, looked up): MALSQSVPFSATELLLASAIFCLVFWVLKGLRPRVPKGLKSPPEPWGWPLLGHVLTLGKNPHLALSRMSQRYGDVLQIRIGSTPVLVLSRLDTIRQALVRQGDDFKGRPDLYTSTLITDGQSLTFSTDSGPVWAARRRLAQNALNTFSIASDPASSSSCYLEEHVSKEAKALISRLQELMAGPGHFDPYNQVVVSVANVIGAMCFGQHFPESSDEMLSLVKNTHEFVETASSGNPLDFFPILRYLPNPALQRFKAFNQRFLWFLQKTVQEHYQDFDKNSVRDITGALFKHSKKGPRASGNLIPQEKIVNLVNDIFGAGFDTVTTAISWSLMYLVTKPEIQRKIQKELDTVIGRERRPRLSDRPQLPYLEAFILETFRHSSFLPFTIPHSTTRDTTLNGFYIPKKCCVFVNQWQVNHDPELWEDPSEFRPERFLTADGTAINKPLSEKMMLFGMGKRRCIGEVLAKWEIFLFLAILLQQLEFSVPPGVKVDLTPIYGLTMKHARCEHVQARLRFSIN
Chain of Cytochrome P450 2C19 (Homo sapiens) (P33261 whole entry, looked up): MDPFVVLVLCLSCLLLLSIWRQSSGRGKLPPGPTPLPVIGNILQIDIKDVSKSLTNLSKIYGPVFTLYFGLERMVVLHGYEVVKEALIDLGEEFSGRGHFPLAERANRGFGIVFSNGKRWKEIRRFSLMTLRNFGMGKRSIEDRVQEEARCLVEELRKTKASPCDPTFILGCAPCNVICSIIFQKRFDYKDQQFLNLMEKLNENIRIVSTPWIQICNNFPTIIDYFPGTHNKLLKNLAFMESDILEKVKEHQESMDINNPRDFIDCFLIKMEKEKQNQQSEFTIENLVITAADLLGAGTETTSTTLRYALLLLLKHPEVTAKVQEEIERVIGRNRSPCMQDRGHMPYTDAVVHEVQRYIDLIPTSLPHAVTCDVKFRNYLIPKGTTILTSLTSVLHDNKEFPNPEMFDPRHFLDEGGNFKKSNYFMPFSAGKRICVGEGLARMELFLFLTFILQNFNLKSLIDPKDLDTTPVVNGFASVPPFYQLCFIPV
Chain of Cytochrome P450 3A4 (Homo sapiens) (P08684 whole entry, looked up): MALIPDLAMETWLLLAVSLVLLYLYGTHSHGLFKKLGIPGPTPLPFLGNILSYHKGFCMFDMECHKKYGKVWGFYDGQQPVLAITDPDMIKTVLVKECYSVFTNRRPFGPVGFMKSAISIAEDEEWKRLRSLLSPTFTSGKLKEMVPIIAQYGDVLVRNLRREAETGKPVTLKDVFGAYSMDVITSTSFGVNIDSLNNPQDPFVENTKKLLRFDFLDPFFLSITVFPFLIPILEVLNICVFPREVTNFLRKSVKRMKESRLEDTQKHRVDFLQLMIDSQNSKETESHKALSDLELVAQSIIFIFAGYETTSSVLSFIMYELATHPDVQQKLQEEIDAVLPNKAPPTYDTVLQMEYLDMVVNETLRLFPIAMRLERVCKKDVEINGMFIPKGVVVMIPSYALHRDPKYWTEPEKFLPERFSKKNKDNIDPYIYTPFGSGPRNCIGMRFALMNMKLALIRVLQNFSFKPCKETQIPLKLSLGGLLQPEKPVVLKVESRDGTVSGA
Chain of Thyrotropin-releasing hormone receptor (Homo sapiens) (P34981 whole entry, looked up): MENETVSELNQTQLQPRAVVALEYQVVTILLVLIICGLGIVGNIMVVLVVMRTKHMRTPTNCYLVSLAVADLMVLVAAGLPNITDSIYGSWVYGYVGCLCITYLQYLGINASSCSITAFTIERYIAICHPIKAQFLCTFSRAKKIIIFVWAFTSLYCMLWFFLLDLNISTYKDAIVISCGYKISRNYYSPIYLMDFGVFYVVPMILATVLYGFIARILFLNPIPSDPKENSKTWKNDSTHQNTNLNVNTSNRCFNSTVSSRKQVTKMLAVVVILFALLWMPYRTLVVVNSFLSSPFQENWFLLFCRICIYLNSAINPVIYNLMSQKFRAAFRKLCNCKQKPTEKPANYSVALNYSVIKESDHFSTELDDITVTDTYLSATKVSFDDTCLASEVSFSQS
Chain of Cytochrome P450 2C9 (Homo sapiens) (P11712 whole entry, looked up): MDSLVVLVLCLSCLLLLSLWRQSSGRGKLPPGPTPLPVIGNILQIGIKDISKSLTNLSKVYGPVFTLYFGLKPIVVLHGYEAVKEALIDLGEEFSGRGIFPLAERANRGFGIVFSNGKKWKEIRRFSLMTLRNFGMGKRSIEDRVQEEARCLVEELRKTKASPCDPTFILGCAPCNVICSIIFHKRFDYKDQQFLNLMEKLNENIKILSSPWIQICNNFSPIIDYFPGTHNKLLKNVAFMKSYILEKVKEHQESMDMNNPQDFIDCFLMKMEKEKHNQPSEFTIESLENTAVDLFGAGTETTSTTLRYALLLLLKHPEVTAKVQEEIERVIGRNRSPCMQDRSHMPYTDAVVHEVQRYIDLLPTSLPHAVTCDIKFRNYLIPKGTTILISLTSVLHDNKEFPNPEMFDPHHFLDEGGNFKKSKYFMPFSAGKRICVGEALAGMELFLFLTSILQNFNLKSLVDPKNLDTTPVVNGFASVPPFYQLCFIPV

For the molecule `CCCCN(CCCC)CCCOC(=O)c1ccc(N)cc1`, the Potency result in test [1], in test [2], in test [3], in [5], in test [6] and in [8] was “inactive” in each case. In addition, the Potency entry in test [9], in test [11], in test [12] and in test [14] was “inactive” each time. Besides, in test [4], the outcome was inactive. Further, the max activation in test [7] is 0.416%. In addition, the Potency in [10] was 0.0219 µM (active); in test [13], 9.52 µM (active).
Turning to `CC(C)(C)C(=O)C(Oc1ccc(Cl)cc1)n1ccnc1` (configuration not stated), the Potency result in [1], in test [15], in [2], in test [5] and in [13] was “inactive” in each case. The Potency was 23.7 µM (active) in test [6]; 12.6 µM (active) in test [7]; 15.8 µM (active) in test [9]; 2.75 µM (active) in test [11]; 17.4 µM (active) in [12].
Consider `CCCCC/C(=C\c1ccccc1)CO`, for which the Potency entry in test [1], in [15], in [6] and in test [14] was “inactive” throughout. Moreover, in test [4], the molecule was classed as inactive. In addition, the Potency in [16] was 1.76 µM (active); in test [11] it was 39.4 µM (active); in test [12] it was 3.94 µM (active).
Regarding `Cc1ccc(Nc2nccc(N(C)c3ccc4c(C)n(C)nc4c3)n2)cc1S(N)(=O)=O`, the Potency entry in test [1], in [2], in test [10], in test [12] and in test [13] was “inactive” each time. The values for the Potency in test [3], in test [6] and in test [11] were 26.6 µM (active), 2.66 µM (active) and 15.5 µM (active), respectively. Also, the molecule was called inactive in test [4].
In the case of `CC(=O)Oc1ccc2c(c1)CC[C@@H]1[C@@H]2CC[C@]2(C)[C@@H](O)CC[C@@H]12`, the Potency result in [1], in test [2], in test [5], in test [8], in test [10] and in [11] was “inactive” throughout. The Potency entry in test [13] was “inactive”. The outcome in test [4] was inactive. The Potency in [6] was 26.6 µM (active); in test [16], 24.5 µM (active). Also, the max activation in test [7] is -1.91%.
As for `CC(C)=CC=O`, the Potency entry in test [1], in [2], in test [3], in [5], in test [6] and in test [10] was “inactive” each time. In addition, the Potency result in test [16], in test [11] and in [13] was “inactive” in each case. The call in test [4] was inactive.
Regarding `OC/C(Br)=C(\Br)CO`, the Potency result in test [1], in test [2], in test [3], in [5], in test [6] and in [13] was “inactive” throughout. For the same molecule, the call in [4] was inactive. The Potency in [10] was 35.3 µM (active).
For `COCCOC(=O)C1=C(C)NC(C)=C(C(=O)OC/C=C/c2ccccc2)C1c1cccc([N+](=O)[O-])c1` (configuration not stated), the Potency entry in test [1], in [2] and in test [13] was “inactive” each time. In addition, the Potency is 26.6 µM (active) in test [3]; 10.6 µM (active) in test [6]; 1.58 µM (active) in test [8]; 1.58 µM (active) in [9]; 21.9 µM (active) in [10]; 1.55 µM (active) in test [16]. Moreover, the Potency in [11] is 0.195 µM (active); in test [12] it was 15.5 µM (active). Besides, in test [4], the outcome was inactive.
On to `CN1CCN(CCCN2c3ccccc3Sc3ccc(S(=O)(=O)N(C)C)cc32)CC1`, for which the Potency result in test [1], in test [9] and in test [12] was “inactive” throughout. The Potency was 26.6 µM (active) in test [15]; 26.6 µM (active) in [3]; 29.8 µM (active) in [5]; 15.5 µM (active) in test [10]; 5.35 µM (active) in test [13]. For the same molecule, the molecule was classed as inactive in [4]. Moreover, the max activation in test [7] is 4.5%.
Turning to `CCOCCn1c(C2CCN(CCc3ccc(C(C)(C)C(=O)O)cc3)CC2)nc2ccccc21`, the Potency entry in test [1], in [2], in [3], in test [5], in test [6] and in [10] was “inactive” each time. The Potency entry in test [16], in test [11] and in test [14] was “inactive” throughout. In addition, the result in test [4] was inactive.
